Assay results: paper PMC7862700, “An all-to-all approach to the identification of sequence-specific readers for epigenetic DNA modifications on cytosine”

Key:
Assay in all cases: DAPPL (digital affinity profiling via proximity ligation, sequencing); 10 mM Tris-HCl pH 7.5, 50 mM NaCl, 1 mM DTT, 4% glycerol, room temperature, 30 min; GST-TFs on glutathione beads, 16-mer random dsDNA library, 0.1% formaldehyde crosslink after washing; high values mean tight binding
Settings in all cases: protein: recombinant; tags: N-terminal GST; dsDNA, one strand shown
[1] = target: T1, ERF (Homo sapiens, UniProt P50548 1-548)
T1 sequence: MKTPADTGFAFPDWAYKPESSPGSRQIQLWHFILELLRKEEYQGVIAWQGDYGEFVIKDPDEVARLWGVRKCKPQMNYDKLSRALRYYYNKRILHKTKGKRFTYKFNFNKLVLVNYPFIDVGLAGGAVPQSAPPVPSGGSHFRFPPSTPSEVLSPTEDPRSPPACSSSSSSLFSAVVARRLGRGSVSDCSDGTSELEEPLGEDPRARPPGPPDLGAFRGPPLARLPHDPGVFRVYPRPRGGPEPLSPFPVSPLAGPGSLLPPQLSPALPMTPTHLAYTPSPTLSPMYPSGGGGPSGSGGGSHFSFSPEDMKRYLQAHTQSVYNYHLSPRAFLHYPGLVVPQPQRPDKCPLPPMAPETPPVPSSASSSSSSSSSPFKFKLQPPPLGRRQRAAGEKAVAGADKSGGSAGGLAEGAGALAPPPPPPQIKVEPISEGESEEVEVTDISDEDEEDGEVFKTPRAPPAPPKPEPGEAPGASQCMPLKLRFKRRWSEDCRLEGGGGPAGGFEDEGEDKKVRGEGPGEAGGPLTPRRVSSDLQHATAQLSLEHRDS
Procedure, shortened: (§1)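 Human transcription factors fused to GST were expressed in yeast, captured on glutathione beads, given DNA barcodes and pooled with a GST-only negative control. Pools were incubated with 200 nmole of a 16-mer random double-stranded DNA library in Tris/NaCl/DTT/glycerol buffer at room temperature for 30 min. They were then washed, crosslinked with 0.1% formaldehyde, proximity-ligated (BsaI/T4 ligase, 1 h, 37 °C), PCR-amplified and sequenced on an Illumina NextSeq500. Binding signal is each 6-mer's read frequency for a factor divided by its frequency for the GST control.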

[2] = target: T2, ETV3L (Homo sapiens, UniProt Q6ZN32 1-361)
T2 sequence: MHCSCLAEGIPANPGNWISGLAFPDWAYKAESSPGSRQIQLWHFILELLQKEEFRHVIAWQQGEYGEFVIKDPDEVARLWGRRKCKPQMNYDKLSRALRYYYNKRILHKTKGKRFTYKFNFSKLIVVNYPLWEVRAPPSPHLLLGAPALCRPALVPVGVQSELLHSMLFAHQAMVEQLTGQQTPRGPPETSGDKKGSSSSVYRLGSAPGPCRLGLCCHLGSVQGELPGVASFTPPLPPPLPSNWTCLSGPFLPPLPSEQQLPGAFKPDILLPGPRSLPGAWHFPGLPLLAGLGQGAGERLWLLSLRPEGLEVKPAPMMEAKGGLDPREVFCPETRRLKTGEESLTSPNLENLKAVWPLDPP
Procedure, shortened: as §1

[3] = target: T3, ETS2 (Homo sapiens, UniProt P15036 1-469)
T3 sequence: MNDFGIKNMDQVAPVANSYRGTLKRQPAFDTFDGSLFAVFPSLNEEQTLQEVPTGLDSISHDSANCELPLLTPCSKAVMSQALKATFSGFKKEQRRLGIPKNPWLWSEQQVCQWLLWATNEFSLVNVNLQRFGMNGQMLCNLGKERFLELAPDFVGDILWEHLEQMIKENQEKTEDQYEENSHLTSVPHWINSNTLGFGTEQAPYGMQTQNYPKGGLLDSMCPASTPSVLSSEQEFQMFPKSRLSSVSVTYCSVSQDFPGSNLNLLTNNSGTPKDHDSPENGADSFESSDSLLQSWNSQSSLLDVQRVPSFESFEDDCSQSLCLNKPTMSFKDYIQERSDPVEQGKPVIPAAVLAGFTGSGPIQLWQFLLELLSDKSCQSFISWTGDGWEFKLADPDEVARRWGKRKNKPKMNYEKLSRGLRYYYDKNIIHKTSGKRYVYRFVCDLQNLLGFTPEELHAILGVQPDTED
Procedure, shortened: as §1

[4] = target: T4, SPDEF (Homo sapiens, UniProt O95238 1-335)
T4 sequence: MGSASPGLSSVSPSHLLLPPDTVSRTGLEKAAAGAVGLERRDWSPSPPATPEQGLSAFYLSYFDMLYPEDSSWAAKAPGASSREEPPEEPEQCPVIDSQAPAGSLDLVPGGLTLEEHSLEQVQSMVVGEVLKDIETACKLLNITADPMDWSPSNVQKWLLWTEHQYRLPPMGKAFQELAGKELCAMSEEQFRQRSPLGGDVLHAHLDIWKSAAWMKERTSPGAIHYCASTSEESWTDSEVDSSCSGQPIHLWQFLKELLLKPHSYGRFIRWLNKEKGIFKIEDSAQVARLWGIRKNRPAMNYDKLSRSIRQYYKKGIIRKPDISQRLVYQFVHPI
Procedure, shortened: as §1

[5] = target: T5, ETV7 (Homo sapiens, UniProt Q9Y603 1-341)
T5 sequence: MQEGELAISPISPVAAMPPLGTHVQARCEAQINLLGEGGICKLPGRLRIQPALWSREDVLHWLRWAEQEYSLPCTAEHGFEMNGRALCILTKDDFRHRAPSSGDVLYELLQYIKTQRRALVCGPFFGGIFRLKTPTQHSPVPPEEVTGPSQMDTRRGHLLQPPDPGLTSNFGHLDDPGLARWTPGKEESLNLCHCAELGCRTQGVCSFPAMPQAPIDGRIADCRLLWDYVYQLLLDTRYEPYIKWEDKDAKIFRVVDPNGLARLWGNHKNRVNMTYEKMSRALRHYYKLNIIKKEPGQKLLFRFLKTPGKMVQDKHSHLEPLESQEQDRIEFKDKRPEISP
Procedure, shortened: as §1

[6] = target: T6, ELF5 (Homo sapiens, UniProt Q9UKW6-2 1-255)
T6 sequence: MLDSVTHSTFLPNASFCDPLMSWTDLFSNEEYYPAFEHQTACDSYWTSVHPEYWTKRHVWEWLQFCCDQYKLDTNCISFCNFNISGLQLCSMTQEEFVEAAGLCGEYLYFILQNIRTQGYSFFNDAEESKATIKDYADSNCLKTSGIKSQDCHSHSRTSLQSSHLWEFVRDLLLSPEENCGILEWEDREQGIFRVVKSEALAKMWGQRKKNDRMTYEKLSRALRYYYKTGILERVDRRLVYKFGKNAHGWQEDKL
Procedure, shortened: as §1

[7] = target: T7, ETV3 (Homo sapiens, UniProt P41162-2 1-143)
T7 sequence: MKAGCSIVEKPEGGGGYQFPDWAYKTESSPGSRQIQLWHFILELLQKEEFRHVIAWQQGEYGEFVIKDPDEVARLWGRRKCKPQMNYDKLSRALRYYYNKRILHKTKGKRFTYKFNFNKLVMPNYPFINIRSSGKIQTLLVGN
Procedure, shortened: as §1

[8] = target: ETV6 (Homo sapiens, UniProt P41212 1-452)
Chain of ETV6 (P41212 whole entry): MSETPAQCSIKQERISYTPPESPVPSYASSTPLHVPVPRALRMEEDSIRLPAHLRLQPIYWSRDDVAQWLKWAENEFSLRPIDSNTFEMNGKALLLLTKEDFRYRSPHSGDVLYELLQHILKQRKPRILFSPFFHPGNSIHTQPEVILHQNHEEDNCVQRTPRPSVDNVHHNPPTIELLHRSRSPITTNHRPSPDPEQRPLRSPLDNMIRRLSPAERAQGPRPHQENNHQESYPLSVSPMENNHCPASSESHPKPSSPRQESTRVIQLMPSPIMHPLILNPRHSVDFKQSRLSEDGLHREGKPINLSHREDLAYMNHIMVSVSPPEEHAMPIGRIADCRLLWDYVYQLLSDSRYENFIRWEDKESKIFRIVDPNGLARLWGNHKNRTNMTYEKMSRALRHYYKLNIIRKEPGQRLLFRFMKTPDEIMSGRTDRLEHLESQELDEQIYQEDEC
Procedure, shortened: as §1

Sequence	binding signal [1]	binding signal [2]	binding signal [3]	binding signal [4]	binding signal [5]	binding signal [6]	binding signal [7]	binding signal [8]
CTGACC	1.34 fold enrichment (6-mer frequency, TF over GST control)	1.27 fold enrichment (6-mer frequency, TF over GST control)	1.38 fold enrichment (6-mer frequency, TF over GST control)	1.27 fold enrichment (6-mer frequency, TF over GST control)	1.29 fold enrichment (6-mer frequency, TF over GST control)	1.34 fold enrichment (6-mer frequency, TF over GST control)	1.4 fold enrichment (6-mer frequency, TF over GST control)	1.32 fold enrichment (6-mer frequency, TF over GST control)
TTCGAG	1.23 fold enrichment (6-mer frequency, TF over GST control)	1.36 fold enrichment (6-mer frequency, TF over GST control)	1.26 fold enrichment (6-mer frequency, TF over GST control)	1.19 fold enrichment (6-mer frequency, TF over GST control)	1.18 fold enrichment (6-mer frequency, TF over GST control)	1.14 fold enrichment (6-mer frequency, TF over GST control)	1.09 fold enrichment (6-mer frequency, TF over GST control)	1.28 fold enrichment (6-mer frequency, TF over GST control)
TGCGCA	1.11 fold enrichment (6-mer frequency, TF over GST control)	1.11 fold enrichment (6-mer frequency, TF over GST control)	1.18 fold enrichment (6-mer frequency, TF over GST control)	1.02 fold enrichment (6-mer frequency, TF over GST control)	1.03 fold enrichment (6-mer frequency, TF over GST control)	1.06 fold enrichment (6-mer frequency, TF over GST control)	1.14 fold enrichment (6-mer frequency, TF over GST control)	1.07 fold enrichment (6-mer frequency, TF over GST control)
GAACTT	1.56 fold enrichment (6-mer frequency, TF over GST control)	1.58 fold enrichment (6-mer frequency, TF over GST control)	1.61 fold enrichment (6-mer frequency, TF over GST control)	1.61 fold enrichment (6-mer frequency, TF over GST control)	1.62 fold enrichment (6-mer frequency, TF over GST control)	1.96 fold enrichment (6-mer frequency, TF over GST control)	1.69 fold enrichment (6-mer frequency, TF over GST control)	1.73 fold enrichment (6-mer frequency, TF over GST control)
CTTGGC	1.35 fold enrichment (6-mer frequency, TF over GST control)	1.15 fold enrichment (6-mer frequency, TF over GST control)	1.03 fold enrichment (6-mer frequency, TF over GST control)	1.14 fold enrichment (6-mer frequency, TF over GST control)	1.24 fold enrichment (6-mer frequency, TF over GST control)	1.12 fold enrichment (6-mer frequency, TF over GST control)	1.12 fold enrichment (6-mer frequency, TF over GST control)	1.1 fold enrichment (6-mer frequency, TF over GST control)
CTAAAC	1.17 fold enrichment (6-mer frequency, TF over GST control)	1.18 fold enrichment (6-mer frequency, TF over GST control)	1.19 fold enrichment (6-mer frequency, TF over GST control)	1.22 fold enrichment (6-mer frequency, TF over GST control)	1.2 fold enrichment (6-mer frequency, TF over GST control)	1.19 fold enrichment (6-mer frequency, TF over GST control)	1.25 fold enrichment (6-mer frequency, TF over GST control)	1.17 fold enrichment (6-mer frequency, TF over GST control)
TCTGAC	1.21 fold enrichment (6-mer frequency, TF over GST control)	1.04 fold enrichment (6-mer frequency, TF over GST control)	1.2 fold enrichment (6-mer frequency, TF over GST control)	1.14 fold enrichment (6-mer frequency, TF over GST control)	1.22 fold enrichment (6-mer frequency, TF over GST control)	1.2 fold enrichment (6-mer frequency, TF over GST control)	1.18 fold enrichment (6-mer frequency, TF over GST control)	1.27 fold enrichment (6-mer frequency, TF over GST control)
CGCGTC	1.37 fold enrichment (6-mer frequency, TF over GST control)	1.26 fold enrichment (6-mer frequency, TF over GST control)	1.24 fold enrichment (6-mer frequency, TF over GST control)	1.31 fold enrichment (6-mer frequency, TF over GST control)	1.25 fold enrichment (6-mer frequency, TF over GST control)	1.34 fold enrichment (6-mer frequency, TF over GST control)	1.23 fold enrichment (6-mer frequency, TF over GST control)	1.29 fold enrichment (6-mer frequency, TF over GST control)
AAGTGC	1.22 fold enrichment (6-mer frequency, TF over GST control)	1.2 fold enrichment (6-mer frequency, TF over GST control)	1.23 fold enrichment (6-mer frequency, TF over GST control)	1.26 fold enrichment (6-mer frequency, TF over GST control)	1.32 fold enrichment (6-mer frequency, TF over GST control)	1.29 fold enrichment (6-mer frequency, TF over GST control)	1.39 fold enrichment (6-mer frequency, TF over GST control)	1.36 fold enrichment (6-mer frequency, TF over GST control)
TACACA	1.24 fold enrichment (6-mer frequency, TF over GST control)	1.15 fold enrichment (6-mer frequency, TF over GST control)	1.16 fold enrichment (6-mer frequency, TF over GST control)	1.27 fold enrichment (6-mer frequency, TF over GST control)	1.19 fold enrichment (6-mer frequency, TF over GST control)	1.13 fold enrichment (6-mer frequency, TF over GST control)	1.13 fold enrichment (6-mer frequency, TF over GST control)	1.21 fold enrichment (6-mer frequency, TF over GST control)
AAGATA	1.17 fold enrichment (6-mer frequency, TF over GST control)	1.09 fold enrichment (6-mer frequency, TF over GST control)	1.1 fold enrichment (6-mer frequency, TF over GST control)	1.1 fold enrichment (6-mer frequency, TF over GST control)	1.1 fold enrichment (6-mer frequency, TF over GST control)	1.07 fold enrichment (6-mer frequency, TF over GST control)	1.11 fold enrichment (6-mer frequency, TF over GST control)	1.14 fold enrichment (6-mer frequency, TF over GST control)
ATACTC	1.36 fold enrichment (6-mer frequency, TF over GST control)	1.22 fold enrichment (6-mer frequency, TF over GST control)	1.26 fold enrichment (6-mer frequency, TF over GST control)	1.32 fold enrichment (6-mer frequency, TF over GST control)	1.23 fold enrichment (6-mer frequency, TF over GST control)	1.25 fold enrichment (6-mer frequency, TF over GST control)	1.33 fold enrichment (6-mer frequency, TF over GST control)	1.33 fold enrichment (6-mer frequency, TF over GST control)
AAAAGG	1.08 fold enrichment (6-mer frequency, TF over GST control)	1.1 fold enrichment (6-mer frequency, TF over GST control)	1.11 fold enrichment (6-mer frequency, TF over GST control)	1.07 fold enrichment (6-mer frequency, TF over GST control)	1.16 fold enrichment (6-mer frequency, TF over GST control)	1.21 fold enrichment (6-mer frequency, TF over GST control)	1.13 fold enrichment (6-mer frequency, TF over GST control)	1.19 fold enrichment (6-mer frequency, TF over GST control)
CCCAAC	1.24 fold enrichment (6-mer frequency, TF over GST control)	1.13 fold enrichment (6-mer frequency, TF over GST control)	1.13 fold enrichment (6-mer frequency, TF over GST control)	1.19 fold enrichment (6-mer frequency, TF over GST control)	1.06 fold enrichment (6-mer frequency, TF over GST control)	1.12 fold enrichment (6-mer frequency, TF over GST control)	1.05 fold enrichment (6-mer frequency, TF over GST control)	1.17 fold enrichment (6-mer frequency, TF over GST control)
AAATGC	1.27 fold enrichment (6-mer frequency, TF over GST control)	1.26 fold enrichment (6-mer frequency, TF over GST control)	1.25 fold enrichment (6-mer frequency, TF over GST control)	1.3 fold enrichment (6-mer frequency, TF over GST control)	1.34 fold enrichment (6-mer frequency, TF over GST control)	1.33 fold enrichment (6-mer frequency, TF over GST control)	1.18 fold enrichment (6-mer frequency, TF over GST control)	1.35 fold enrichment (6-mer frequency, TF over GST control)
